Common to all, as to test: Primary qHTS to identify gynecologic anti-cancer compounds using libraries of approved drugs and bioactive compounds (AID 1345084); also: nearly all actives have a fitted effect of over 55% in size
For orientation: In qHTS, concentration-response curves come from the screen itself.

One assay relates to C33A. The settings on record: Gynecologic cancer cell panel viability, ATPlite luminescence, 48 h; series mostly up to 57.5 µM. Summed up:
(§1)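 Luminescence from the ATPlite ATP-monitoring reagent indicates viable cell number; lower signal means cytotoxicity. Cells received compound 16 h after seeding and were exposed for 48 h across five concentrations.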
On the technique in general: In ATP-based viability assays light output follows the ATP content of the culture.

The test system of another assay is CASKI. The settings on record: Gynecologic cancer cell panel viability, ATPlite luminescence, 48 h; series mostly up to 57.5 µM. In short, it runs like this:
as §1

Another assay relates to Es-2. The settings on record: Gynecologic cancer cell panel viability, ATPlite luminescence, 48 h; series mostly up to 57.5 µM. Summed up:
as §1

The next assay relates to HeLa. The note with it: Gynecologic cancer cell panel viability, ATPlite luminescence, 48 h; series mostly up to 57.5 µM. Summed up: as §1
In another assay the test system is Hek293T. The settings on record: Gynecologic cancer cell panel viability, ATPlite luminescence, 48 h, control line for the selectivity index; series mostly up to 57.5 µM. Summed up:
as §1

The test system of a further assay is JEG-3. The settings on record: Gynecologic cancer cell panel viability, ATPlite luminescence, 48 h; series mostly up to 57.5 µM. In short, it runs like this: as §1
The subject of a further assay is OV90. The note with it: Gynecologic cancer cell panel viability, ATPlite luminescence, 48 h; series mostly up to 57.5 µM. In short, it runs like this:
as §1

For the next assay, the system named is PA-1. The settings on record: Gynecologic cancer cell panel viability, ATPlite luminescence, 48 h; series mostly up to 57.5 µM. Summed up: as §1
The next assay has as its system SKOV3. The settings on record: Gynecologic cancer cell panel viability, ATPlite luminescence, 48 h; series mostly up to 57.5 µM. In short, it runs like this: as §1
A further assay has as its system Tov-21-G. The settings on record: Gynecologic cancer cell panel viability, ATPlite luminescence, 48 h; series mostly up to 57.5 µM. Summed up: as §1
A further assay relates to Tov112D. The settings on record: Gynecologic cancer cell panel viability, ATPlite luminescence, 48 h; series mostly up to 57.5 µM. Summed up: as §1
The test system of another assay is CAOV3. The settings on record: Gynecologic cancer cell panel viability, ATPlite luminescence, 48 h; series mostly up to 57.5 µM. In short, it runs like this: as §1

Inconclusive results are not listed. Unmarked numbers belong to inactive results. The source made the active and inactive calls. Calls follow the shape of the dose curve; as a rule, active = well fitted cell-killing curve with a large enough effect; inconclusive = small, poorly fitted or top-dose-only effect, or effect the other way; inactive = flat fitted curve, though single readings scatter.
% is scaled to controls: 0 for no effect and ±100 for the full control effect; potency is read from the fitted curve at half-maximal effect.

For `CC1(C)CC[C@]2(C(=O)O[C@@H]3O[C@H](CO)[C@@H](O)[C@H](O)[C@H]3O)CC[C@]3(C)C(=CCC4[C@@]5(C)CC[C@H](O[C@@H]6O[C@H](C(=O)O)[C@@H](O)[C@H](O)[C@H]6O)[C@@](C)(CO)C5CC[C@]43C)C2C1` (some centres undefined), the activity change, negative = cytotoxicity was 9.39% [at 11.6 µM] with C33A; 1.03% [at 11.6 µM] in the assay on CASKI; 1.13% [at 11.6 µM] with Es-2; -10.8% [at 11.6 µM] with HeLa; 5.9% [at 11.6 µM] in the assay on Hek293T; -2.45% [at 11.6 µM] in the assay with JEG-3. For the same compound, the activity change, negative = cytotoxicity is 8.98% [at 11.6 µM] in the assay on OV90; 2.88% [at 11.6 µM] in the assay with PA-1; 0% [at 11.6 µM] in the assay with SKOV3; 2.2% [at 11.6 µM] in the assay on Tov-21-G; 2.24% [at 11.6 µM] in the assay with Tov112D.

Turning to `O=C(c1ccc(/C=C/c2n[nH]c3ccccc23)cc1)N1CCNCC1`, the Potency entry with C33A, in the assay on CAOV3 and in the assay on Hek293T was “inactive” in each case. Also, the Potency in the assay on HeLa is 2.24 µM (active); in the assay on OV90, 8.91 µM (active); with PA-1, 8.91 µM (active).

On to `C[C@@H]1O[C@@H](O[C@H]2[C@H](O[C@H]3CC[C@@]4(C)C(CC[C@]5(C)C4CC=C4[C@@H]6CC(C)(C)CC[C@]6(C(=O)O[C@@H]6OC[C@H](O)[C@H](O)[C@H]6O[C@@H]6O[C@@H](C)[C@H](O[C@@H]7O[C@H](CO)[C@@H](O)[C@H](O)[C@H]7O)[C@H](O)[C@H]6O)[C@H](O)C[C@]45C)C3(C)C)O[C@H](CO)[C@@H](O[C@@H]3OC[C@@H](O)[C@H](O)[C@H]3O)[C@@H]2O)[C@H](O)[C@H](O)[C@H]1O` (some centres undefined), for which the activity change, negative = cytotoxicity is -7.19% [at 6.55 µM] in the assay with C33A; 6.32% [at 6.55 µM] in the assay with CASKI; 0.0947% [at 6.55 µM] with Es-2; -17.4% [at 6.55 µM] in the assay on HeLa; 6.66% [at 6.55 µM] in the assay with Hek293T; 5.72% [at 6.55 µM] in the assay on JEG-3. Further, the activity change, negative = cytotoxicity in the assay on OV90 was 11.1% [at 6.55 µM]; in the assay with PA-1 it was 4.23% [at 6.55 µM]; in the assay on SKOV3 it was -6.09% [at 6.55 µM]; in the assay on Tov-21-G, 2.71% [at 6.55 µM]; with Tov112D, -23.4% [at 6.55 µM].

In the case of `C/C=C/C=C/C(=O)N1CC[C@]23c4ccccc4N[C@H]4N(C)c5cccc6c5[C@@]42CCN([C@H]6C2OC2(C)C)[C@H]13` (some centres undefined), the Potency entry in the assay on C33A, in the assay with CASKI, in the assay on Es-2, with HeLa, with Hek293T and with JEG-3 was “inactive” each time. For the same compound, the Potency entry in the assay with OV90, with PA-1, in the assay with SKOV3, in the assay on Tov-21-G and in the assay on Tov112D was “inactive” each time.

`C/C=C/c1ccc2c(c1)[C@@H](C)[C@H](c1ccc(O)cc1)O2`: the Potency result in the assay on C33A, in the assay on CASKI, with Es-2, in the assay on HeLa, in the assay with Hek293T and with JEG-3 was “inactive” in each case. Moreover, the Potency entry in the assay on OV90, in the assay on PA-1, with SKOV3, in the assay on Tov-21-G and with Tov112D was “inactive” throughout.

For `Cc1cccc(Oc2cnc(=O)[nH]c2)c1`, the Potency result with C33A, with CASKI, in the assay with Es-2, in the assay on HeLa, in the assay on Hek293T and in the assay on JEG-3 was “inactive” throughout. The Potency entry in the assay with OV90, with PA-1, with SKOV3, with Tov-21-G and in the assay with Tov112D was “inactive” each time.

On to `C/C1=C\CCC(C)CCO[C@@H]2O[C@H](CO[C@@H]3OC[C@H](O)[C@H](O)[C@H]3OC1=O)[C@@H](O)[C@H](O)[C@H]2O` (some centres undefined), for which the Potency entry with C33A, with CASKI, in the assay on Es-2, with HeLa, in the assay with Hek293T and in the assay with JEG-3 was “inactive” each time. In addition, the Potency result in the assay with OV90, with PA-1, in the assay on SKOV3, in the assay with Tov-21-G and in the assay with Tov112D was “inactive” each time.

Regarding `COC(=O)c1c(C)cc(OC(=O)c2c(C)cc(OC)cc2OC)cc1O[C@@H]1O[C@H](CO)[C@@H](O)[C@H](O)[C@H]1O`, the Potency result in the assay with C33A, with CASKI, in the assay with Es-2, in the assay on HeLa, in the assay with Hek293T and with JEG-3 was “inactive” each time. Further, the Potency entry with OV90, in the assay on PA-1, in the assay with SKOV3, in the assay with Tov-21-G and in the assay with Tov112D was “inactive” in each case.

As to `COc1ccc(C(=O)n2c(C)c(Cc3cccc(O[C@@H](C)C(=O)O)c3)c3cc(OC(F)(F)F)ccc32)cc1`, the Potency result in the assay on C33A, with CASKI, with Es-2, in the assay with HeLa, in the assay with Hek293T and in the assay with JEG-3 was “inactive” in each case. In addition, the Potency result with OV90, in the assay on PA-1, with SKOV3, with Tov-21-G and in the assay with Tov112D was “inactive” each time.

Consider `C=C1C(OC(=O)/C(C)=C\C)[C@@]23CCC4[C@@](C)(CCC[C@@]4(C)C(=O)O)C2CC[C@H]1C3OC(C)=O` (some centres undefined), for which the Potency result in the assay on C33A, with CASKI, in the assay with Es-2, with HeLa, in the assay on Hek293T and in the assay with JEG-3 was “inactive” in each case. The Potency result in the assay with OV90, in the assay on PA-1, in the assay with SKOV3, in the assay on Tov-21-G and in the assay with Tov112D was “inactive” in each case.

For `O=C1NC(Cc2c[nH]c3ccccc23)C(=O)NC1Cc1cnc[nH]1` (centres undefined), the Potency result with C33A, in the assay with CASKI, in the assay with Es-2, in the assay on HeLa, in the assay with Hek293T and in the assay on JEG-3 was “inactive” in each case. For the same compound, the Potency result with OV90, with PA-1, in the assay with SKOV3, in the assay on Tov-21-G and in the assay with Tov112D was “inactive” throughout.

`CC1=C(/C=C/C(C)=C\C=C\C(C)=C/C(=O)O)C(C)(C)CCC1`: the Potency entry in the assay on C33A, in the assay on CASKI, with Es-2, with HeLa, in the assay on Hek293T and with JEG-3 was “inactive” throughout. Besides, the Potency entry in the assay with OV90, with PA-1, in the assay on SKOV3, in the assay with Tov-21-G and in the assay with Tov112D was “inactive” throughout.

Take `C[C@@H]1[C@H]2[C@H](O[C@@H]3O[C@H](CO)[C@@H](O)[C@H](O)[C@H]3O)OC=C(C(=O)O)[C@H]2C[C@@H]1O`: the Potency entry in the assay with C33A, with CASKI, with Es-2, with HeLa, in the assay on Hek293T and with JEG-3 was “inactive” each time. Further, the Potency entry in the assay on OV90, with PA-1, with SKOV3, in the assay with Tov-21-G and with Tov112D was “inactive” throughout.

Take `CC(=O)O[C@@H]1[C@H](O[C@@H]2O[C@@H](CO)[C@H](O)[C@H]2O)[C@@H](O[C@@H]2O[C@@H](C)[C@H](O[C@@H]3OC[C@@H](O)[C@H](O)[C@H]3O)[C@@H](O)[C@H]2O)[C@H](OC(=O)[C@]23CCC(C)(C)C[C@H]2C2=CCC4[C@@]5(C)CC[C@H](O[C@@H]6O[C@H](C(=O)O)[C@@H](O)[C@H](O)[C@H]6O[C@@H]6O[C@H](CO)[C@H](O)[C@H](O)[C@H]6O)[C@@](C)(C=O)C5CC[C@@]4(C)[C@]2(C)CC3)O[C@@H]1C` (some centres undefined): the activity change, negative = cytotoxicity in the assay with C33A is 4.84% [at 6.55 µM]; in the assay with CASKI, 4.57% [at 6.55 µM]; in the assay on Es-2, 4.09% [at 6.55 µM]; in the assay on HeLa, 11.1% [at 6.55 µM]; in the assay on Hek293T it was 2.65% [at 6.55 µM]; with JEG-3 it was 11.6% [at 6.55 µM]. Besides, the activity change, negative = cytotoxicity was 12.8% [at 6.55 µM] with OV90; 11.1% [at 6.55 µM] in the assay with PA-1; 0% [at 6.55 µM] in the assay with SKOV3; 4.85% [at 6.55 µM] in the assay with Tov-21-G; 12.7% [at 6.55 µM] in the assay with Tov112D.

The values above are taken from PubChem BioAssay (NCATS).
